Assay results from the supplement of paper PMC10811239.

Tested on: LEGO organoid PTN (PTEN-/-; TP53-/-; NF1-/-)
Experiment: bioluminescence (viable cell) signal fold change after vs before treatment, normalised to DMSO (ratio); higher = more tumour cell growth / less inhibition
Conditions: 10 µM; treatment time 6 days
Experimental: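 Luc2-labelled iPSC-derived glioblastoma-like organoids (LEGOs, genotypes PT = PTEN-/-;TP53-/-, PTCC = plus CDKN2A/B-/-, PTN = plus NF1-/-) were treated with 10 uM drug for 6 days (applied every other day) at 37 C. Bioluminescence imaging was done before treatment and 2 days after the last dose. BLI signals were normalised to the DMSO control on the same day and then to the pre-treatment signal (N=3).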

| SMILES | bioluminescence |
| --- | --- |
| Cc1cccc([C@H](C)c2cnc[nH]2)c1C.Cl [Dexmedetomidine HCl] | 0.581 |
| CN[C@@H]1C[C@H]2O[C@@](C)([C@@H]1OC)n1c3ccccc3c3c4c(c5c6ccccc6n2c5c31)C(=O)NC4 [Staurosporine] | 0 |
| CC(C)C[C@H]1C(=O)N2CCC[C@H]2[C@]2(O)O[C@](NC(=O)[C@@H]3C[C@@H]4c5cccc6[nH]cc(c56)C[C@H]4N(C)C3)(C(C)C)C(=O)N12.CC(C)[C@@]1(NC(=O)[C@@H]2C[C@@H]3c4cccc5[nH]cc(c45)C[C@H]3N(C)C2)O[C@@]2(O)[C@@H]3CCCN3C(=O)[C@H](Cc3ccccc3)N2C1=O.CC(C)[C@H]1C(=O)N2CCC[C@H]2[C@]2(O)O[C@](NC(=O)[C@@H]3C[C@@H]4c5cccc6[nH]cc(c56)C[C@H]4N(C)C3)(C(C)C)C(=O)N12.CCC(C)[C@H]1C(=O)N2CCC[C@H]2[C@]2(O)O[C@](NC(=O)[C@@H]3C[C@@H]4c5cccc6[nH]cc(c56)C[C@H]4N(C)C3)(C(C)C)C(=O)N12.CS(=O)(=O)O [Dihydroergotoxine mesylate] | 1.88 |
| O=C(O)CCCc1ccc(N(CCCl)CCCl)cc1 [Chloroambucil] | 1.36 |
| COc1ccc(C(CN(C)C)C2(O)CCCCC2)cc1.Cl (configuration not stated) [Venlafaxine hydrochloride] | 1.33 |
| CN(C)C(=O)Oc1ccc[n+](C)c1.[Br-] [Mestinon] | 0.642 |
| Cc1n[nH]cc1-c1cc2[nH]c([C@@H]3CC4CCN3CC4)nc(=O)c2s1 [Simurosertib] | 1.05 |
| CC(C)c1cccc(C(C)C)c1O [Propofol] | 1.2 |
| Cl.Cn1c(CCCC(=O)O)nc2cc(N(CCCl)CCCl)ccc21 [Bendamustine hydrochloride] | 1.14 |
| NCC1(CC(=O)O)CCCCC1 [Gabapentin] | 0.585 |
| CC[C@@H](C(N)=O)N1CCCC1=O [Levetiracetam] | 0.81 |
| CCOC(=O)c1cncn1[C@H](C)c1ccccc1 [Etomidate] | 2.17 |
| NCC(CC(=O)O)c1ccc(Cl)cc1 (configuration not stated) [Baclofen] | 1.95 |
| CCC1(c2ccc(N)cc2)CCC(=O)NC1=O (configuration not stated) [Aminoglutethimide] | 1.07 |
| CCN(C)C(=O)Oc1cccc([C@H](C)N(C)C)c1 [Rivastigmine] | 1.18 |
| CCN(C)C(=O)Oc1cccc([C@H](C)N(C)C)c1.O=C(O)[C@H](O)[C@@H](O)C(=O)O [Rivastigmine tartrate] | 1.33 |
| COc1cc2c(cc1OC)[C@@H]1CC(=O)[C@@H](CC(C)C)CN1CC2.COc1cc2c(cc1OC)[C@H]1CC(=O)[C@H](CC(C)C)CN1CC2 [Tetrabenazine] | 0.557 |
